Results filed as inconclusive are left out. Active and inactive are the calls of the source. Rule for the calls: active = hit-call score of the fitted dose curve at least 0.9, where 1 is the maximum; inconclusive = response in the unintended direction; inactive = score below 0.9.
Tests used:
[1] = TOX21_p53_BLA_p2_viability: Viability Assessment in the Tox21 HCT-116 p53 Agonism Beta-lactamase Assay, Phase 2 (AID 2283591);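 note: actives lower the ATP signal meaning cytotoxicity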
Summary of the method: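 HCT-116 p53-bla cells (4000/well) rested 5 h at 37C, then received compounds in DMSO (217-fold dilution) for 16 h at 37C, 5% CO2. After the CCF4 read, CellTiter-Glo was added; ATP luminescence was read after 30 min at room temperature.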

[2] = target: Cellular tumor antigen p53 (Homo sapiens) (UniProt P04637); test: TOX21_p53_BLA_p2_ratio: Tox21 HCT-116 p53 Agonism Beta-lactamase Assay, Ratio, Phase 2 (AID 2283592)
Summary of the method: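 First, HCT116 reporter cells settle for 5 h at 37C. Next, DMSO compound solutions are pinned in (217-fold dilution) and left 16 h. Finally, CCF4-AM substrate is loaded 2 h at room temperature and the 460/530 nm ratio read.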

[3] = TOX21_p53_BLA_p3_viability: Viability Assessment in the Tox21 HCT-116 p53 Agonism Beta-lactamase Assay, Phase 3 (AID 2283593);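 note: cells exposed to compound for 16 h before reading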
Summary of the method: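 HCT-116 cells (4000/well) rested 5 h at 37C, then got DMSO compounds by pin tool (217-fold dilution) for 16 h at 37C, 5% CO2. After the bla read, CellTiter-Glo was added and luminescence read at 30 min, room temperature.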

[4] = target: Cellular tumor antigen p53 (Homo sapiens) (UniProt P04637); test: TOX21_p53_BLA_p3_ratio: Tox21 HCT-116 p53 Agonism Beta-lactamase Assay, Ratio, Phase 3 (AID 2283596)
Summary of the method: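 Cells were seeded at 4000/well, rested 5 h at 37C, then dosed with DMSO compound solutions (217-fold dilution) for 16 h. CCF4-AM substrate was loaded for 2 h at room temperature, and the 460/530 nm emission ratio was fitted for gain of signal versus DMSO.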

[5] = target: Cellular tumor antigen p53 (Homo sapiens) (UniProt P04637); test: TOX21_p53_BLA_p5_ratio: Tox21 HCT-116 p53 Agonism Beta-lactamase Assay, Ratio, Phase 5 (AID 2283599)
Summary of the method: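 HCT-116 cells carrying a p53-inducible beta-lactamase reporter were seeded at 4000 cells/well and dosed after 5 h with compound in DMSO (217-fold dilution). After 16 h at 37C, CCF4-AM substrate was added for 2 h, and the 460/530 nm emission ratio was scored as gain-of-signal versus DMSO.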

[6] = TOX21_p53_BLA_p5_viability: Viability Assessment in the Tox21 HCT-116 p53 Agonism Beta-lactamase Assay, Phase 5 (AID 2283600)
Summary of the method: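 Decreased CellTiter-Glo luminescence denotes lost viability. Exposure: 16 h at 37C, 5% CO2, with compounds from DMSO stocks diluted 217-fold in wells of 4000 cells.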

[7] = target: Cellular tumor antigen p53 (Homo sapiens) (UniProt P04637); test: TOX21_p53_BLA_p4_ratio: Tox21 HCT-116 p53 Agonism Beta-lactamase Assay, Ratio, Phase 4 (AID 2283601)
Summary of the method: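 HCT116 cells carrying an inducible beta-lactamase reporter were plated at 4000 cells/well, rested 5 h, then exposed to compounds in DMSO (217-fold dilution) for 16 h at 37C. CCF4-AM substrate was loaded 2 h at room temperature; 460/530 nm emission ratio scored gain-of-signal versus DMSO.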

Measured: AC50

Sequence of Cellular tumor antigen p53 (Homo sapiens) (P04637 whole entry, looked up): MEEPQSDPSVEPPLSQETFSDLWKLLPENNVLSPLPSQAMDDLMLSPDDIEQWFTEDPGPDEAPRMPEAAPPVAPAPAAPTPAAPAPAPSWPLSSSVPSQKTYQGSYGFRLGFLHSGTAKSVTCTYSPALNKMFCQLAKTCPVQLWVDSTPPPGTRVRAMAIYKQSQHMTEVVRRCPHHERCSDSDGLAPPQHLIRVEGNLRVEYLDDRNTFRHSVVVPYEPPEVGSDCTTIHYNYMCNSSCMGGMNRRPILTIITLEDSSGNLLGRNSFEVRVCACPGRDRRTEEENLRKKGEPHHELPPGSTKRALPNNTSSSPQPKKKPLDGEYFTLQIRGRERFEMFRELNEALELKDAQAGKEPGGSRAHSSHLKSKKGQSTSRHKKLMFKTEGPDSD

CC(=C\c1ccccc1)/C=C1/SC(=S)N(CC(=O)O)C1=O
inactive: [1] | [2] | [3] | [4] | [5] | [6] | [7]

CCCn1cnc2c1c(=O)n(CCCCC(C)=O)c(=O)n2C
inactive: [1] | [2] | [3] | [4] | [5] | [6]

CCc1nnc(NS(=O)(=O)c2ccc(N)cc2)s1
inactive: [1] | [2] | [3] | [4] | [5] | [6]

CCN(CC)c1ccc(N)cc1
inactive: [1] | [3] | [5] | [6]
active: [2] 31.2 µM | [4] 69.7 µM | [7] 73.4 µM

C=CC(C)(O)CC/C=C(\C)CCC=C(C)C (centres undefined)
inactive: [1] | [2] | [3] | [4] | [5] | [6] | [7]

CCOC(=O)C1=C(C)NC(C)=C(C(=O)OCC)C1c1ccccc1/C=C/C(=O)OC(C)(C)C
active: [1] 35.4 µM | [2] 38.6 µM | [3] 43 µM | [4] 39.5 µM | [5] 26.5 µM
inactive: [6] | [7]

O=C1c2ccccc2C(=O)c2cc(O)ccc21
inactive: [1] | [3] | [4] | [5]
active: [2] 37.8 µM | [7] 42.5 µM

CCCOC(=O)c1ccccc1
inactive: [1] | [2] | [3] | [4] | [5] | [6] | [7]

NCCc1cnc[nH]1
inactive: [1] | [2] | [3] | [4] | [5] | [6] | [7]

CO[C@@]1(NC(=O)CSCC#N)C(=O)N2C(C(=O)O)=C(CSc3nnnn3C)CS[C@@H]21
inactive: [1] | [2] | [3] | [4] | [5] | [7]

CN1C(C(=O)Nc2ccccn2)=C(O)c2ccccc2S1(=O)=O
inactive: [1] | [2] | [3] | [4] | [5] | [6] | [7]

C[N+]1([O-])CCOCC1
inactive: [1] | [2] | [3] | [4] | [5] | [6] | [7]

CC(C)C[C@@H](NC(=O)[C@@H](O)[C@H](N)Cc1ccccc1)C(=O)O
inactive: [1] | [2] | [3] | [4] | [5] | [6] | [7]

CC(C)C[C@H](NC(=O)[C@@H](COC(C)(C)C)NC(=O)[C@H](Cc1ccc(O)cc1)NC(=O)[C@H](CO)NC(=O)[C@H](Cc1c[nH]c2ccccc12)NC(=O)[C@H](Cc1cnc[nH]1)NC(=O)[C@@H]1CCC(=O)N1)C(=O)N[C@@H](CCCN=C(N)N)C(=O)N1CCC[C@H]1C(=O)NNC(N)=O
inactive: [1] | [2] | [3] | [4] | [5] | [6] | [7]

— PubChem BioAssay (EPA / NIEHS)
